In PubChem BioAssay (NCATS) one finds outcome, max response and Potency data, which are given here for 8 compounds.

“And” between values parts separate entries of the source, which are not always exact repeats. Identical values can stand only once. Inconclusive results are not listed. The source made the active and inactive calls. Unless noted, calls come from the whole dose curve.

Experiment [1] deals with Peroxisome proliferator-activated receptor delta (Homo sapiens) (UniProt Q03181). Kind of experiment: qHTS assay for small molecule antagonists of peroxisome proliferator-activated receptor delta signaling (AID 588535; active = well fitted inhibition curve with a large enough effect in the signal ratio, with a control signal flat, not every such curve was filed as active; the % refers to the signal ratio). To be noted: HEK293T PPARd-UAS-bla, beta-lactamase FRET ratio, 18 h; series mostly up to 76.7 µM. The gist of the method:
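Reporter: UAS-bla under PPAR-delta response element, HEK293T host. Medium: 2% charcoal/dextran FBS. Dosing: titration, 18 hrs, 37 C. Detection: CCF4, 2 hrs RT, 405 ex/460 and 530 em.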

For experiment [2], the target named is Vitamin D3 receptor (Homo sapiens) (UniProt P11473). Put plainly: qHTS assay for small molecule antagonists of vitamin D receptor signaling (AID 588541).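 Note: receptor activated by calcitriol during compound treatment; % is set by controls: 0 for no effect and ±100 for the full control effect.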 The following applies: HEK293T VDR-UAS-bla, beta-lactamase ratio, antagonist mode; series mostly up to 76.7 µM. The method, boiled down:
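VDR-UAS-bla HEK293T cells (2000/well, 2% charcoal-stripped FBS) were treated with titrated compounds plus 1-alpha,25-dihydroxyvitamin D3 (50 nM or 3 nM final) for 16 h at 37 C. CCF4 beta-lactamase fluorescence was read; Hill fits gave IC50.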

The target is the same in experiment [3]. Kind of experiment: qHTS assay for small molecule agonists of vitamin D receptor signaling (AID 588543). The following applies: HEK293T VDR-UAS-bla, beta-lactamase ratio, 16 h; series mostly up to 76.8 µM. The method, boiled down: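 VDR-UAS-bla HEK293T cells, 2000/well, 2% charcoal-stripped FBS; compound titration 16 h at 37 C; CCF4 beta-lactamase ratio read. Normalized to 50 nM 1-alpha,25-dihydroxyvitamin D3 (100%) and DMSO; Hill fit gives EC50, efficacy.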

The nature of experiment [4]: qHTS assay for small molecule agonists of retinoid X receptor alpha signaling (AID 588544). The following applies: HEK293T RXRa-UAS-bla, beta-lactamase reporter, 18 h; 530 nm emission. Background: qHTS replaces the single test concentration by a dilution series.
For experiment [5], the target named is Retinoic acid receptor RXR-alpha (Homo sapiens) (UniProt P19793). The description is as above. To be noted: HEK293T RXRa-UAS-bla, beta-lactamase reporter, 18 h; series mostly up to 76.7 µM.
Retinoic acid receptor RXR-alpha (Homo sapiens), sequence (P19793 whole entry, looked up): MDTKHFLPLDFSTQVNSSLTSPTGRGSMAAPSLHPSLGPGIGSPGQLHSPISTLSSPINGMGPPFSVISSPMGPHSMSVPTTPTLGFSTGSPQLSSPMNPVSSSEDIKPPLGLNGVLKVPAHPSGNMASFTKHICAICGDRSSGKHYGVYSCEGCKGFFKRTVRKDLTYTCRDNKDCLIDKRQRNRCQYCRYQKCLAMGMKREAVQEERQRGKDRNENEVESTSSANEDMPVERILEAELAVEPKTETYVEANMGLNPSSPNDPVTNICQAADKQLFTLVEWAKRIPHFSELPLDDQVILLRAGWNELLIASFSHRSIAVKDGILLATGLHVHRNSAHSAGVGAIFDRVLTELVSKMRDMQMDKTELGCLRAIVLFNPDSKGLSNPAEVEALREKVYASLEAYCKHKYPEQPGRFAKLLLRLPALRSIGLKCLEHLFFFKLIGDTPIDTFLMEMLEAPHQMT
For experiment [6], the target named is Thyroid hormone receptor beta (Homo sapiens) (UniProt P10828). Kind of experiment: qHTS assay for small molecule agonists of thyroid hormone receptor beta signaling (AID 588545). The following applies: TR-UAS-bla GripTite HEK 293, beta-lactamase ratio, agonist mode, 18 h, percent of T3 response, DMSO as zero; series mostly up to 76.7 µM. The gist of the method:
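Agonist-mode beta-lactamase reporter assay, HEK 293 cells, 2% charcoal/dextran FBS; cells plated 4 hrs, compound 18 hrs at 37 C, CCF4 2 hrs RT. Normalized to 10 nM T3 (100%) and DMSO (0%); Hill fit gives EC50, efficacy.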

Experiment [7] is described as follows: qHTS assay for small molecule antagonists of retinoid X receptor alpha signaling (AID 588546; active = well fitted inhibition curve with a large enough effect in the signal ratio, with a control signal flat, not every such curve was filed as active; the % refers to the signal ratio; note: potency is the fitted concentration of half-maximal effect; for max response: % is set by controls: 0 for no effect and ±100 for the full control effect). The following applies: HEK293T RXRa-UAS-bla, beta-lactamase ratio, antagonist mode; measured here: W530 green channel, cytotoxicity proxy. An excerpt:
(§1) NIH Chemical Genomics Center [NCGC] U.S. Environmental Protection Agency [EPA] National Institutes of Environmental Health Sciences [NIEHS] National Toxicology Program [NTP] NCGC Assay Overview The Retinoid X receptor (RXR), a nuclear hormone receptor is expressed in liver, spleen, placenta, epidermis, central nervous system. These receptors are able to form homo and heterodimers with other nuclear receptors and due to this heterodimerizing ability, RXR functions as master regulators producing diverse physiological effects. Three subtypes of RXR exist; alpha, beta and gamma. Retinoid X receptor alpha (RXR-alpha) has potential roles in metabolic signaling pathways, skin alopecia, dermal cysts, cardiac development, insulin sensitization etc. Therefore screening environmental chemicals on RXR-alpha signaling can be used for the studies focused on such therapeutic applications.
(§2) NCGC Assay Protocol Summary Using a beta-lactamase reporter-gene under control of Retinoid X receptor--alpha (RXR-alpha) response element, a cell-based assay [GeneBLAzer (RXR-alpha -UAS-bla assay developed by Invitrogen] was used to measure RXR-alpha ligands signaling. GeneBLAzer RXR-alpha -UAS-bla HEK293T cells were used with assay medium containing 2% charcoal-stripped FBS. The assay was performed in clear bottom black Greiner 1536-well plates. Library compounds were measured for their ability to inhibit the reporter gene activity. Compounds were screened in a titration series in 1536-well format. The fluorescence intensity (405 nm excitation, 460/530 nm emission) was measured using an EnVision plate reader. Data was normalized relative to 9-cis-retinoic acid control (500 nM, 100%), and DMSO only wells (basal, 0%). Concentration-response titration points for each compound were fitted to the Hill equation yielding concentrations of half-maximal inhibition (IC50) and maximal response (efficacy) values. qHTS protocol for RXR-alpha beta-lactamase assay in antagonist mode [Step] [Parameter] [Value] [Description] 1. Reagent; 5 uL; 2500 cells/well 2. Incubation; 37 C for 4 hrs 3. Compounds; 23 nL; 0.59 nM to 92 uM 4. Controls (DMSO); 23 nL 5. Agonist (Stimulator); 1uL; 9-cis-retinoic acid at 500 nM and 100 nM final concentrations 6. Incubation; 37 C for 18 hrs 7. Detection reagent; 1 uL of CCF4-dye 8. Incubation; RT for 2 hrs 9. Detection; Fluorescence; Envision plate reader

Experiment [8] has as its target Retinoic acid receptor RXR-alpha (Homo sapiens) (UniProt P19793). The description is as above. The following applies: HEK293T RXRa-UAS-bla, beta-lactamase ratio, antagonist mode.
Excerpt: as §1, §2

For experiment [9], the target named is Peroxisome proliferator-activated receptor gamma (Homo sapiens) (UniProt P37231). Put plainly: qHTS assay for small molecule agonists of peroxisome proliferator-activated receptor gamma signaling (AID 588536; active = well fitted curve in the direction sought with a large enough effect in the signal ratio, with a control signal flat, not every such curve was filed as active; the % refers to the signal ratio). The following applies: HEK293 PPARg-UAS-bla, beta-lactamase ratio, 16 h, percent of rosiglitazone response, DMSO as zero; series mostly up to 76.7 µM. From the text: NIH Chemical Genomics Center [NCGC] U.S. Environmental Protection Agency [EPA] National Institutes of Environmental Health Sciences [NIEHS] National Toxicology Program [NTP] NCGC Assay Overview The Peroxisome proliferator-activated receptors (PPARs) are lipid-activated transcription factors of the nuclear receptor superfamily with three distinct subtypes namely PPAR alpha, PPAR delta (also called PPAR beta) and PPAR gamma. All these subtypes heterodimerizes with Retinoid X receptor (RXR) and these heterodimers regulate transcription of various genes. PPAR-gamma (glitazone receptor) agonists have been used in the treatment of type 2 diabetes and dyslipidaemia. It is involved in the regulation of glucose and lipid metabolism. PPAR-gamma activates certain genes like Paraoxonase 1 which is responsible for hydrolyzing organophosphates. PPAR-gamma agonists may also be therapeutically important in the treatment of coronary artery disease, obesity and cancer and atherosclerosis.
Peroxisome proliferator-activated receptor gamma (Homo sapiens), sequence (P37231 whole entry, looked up): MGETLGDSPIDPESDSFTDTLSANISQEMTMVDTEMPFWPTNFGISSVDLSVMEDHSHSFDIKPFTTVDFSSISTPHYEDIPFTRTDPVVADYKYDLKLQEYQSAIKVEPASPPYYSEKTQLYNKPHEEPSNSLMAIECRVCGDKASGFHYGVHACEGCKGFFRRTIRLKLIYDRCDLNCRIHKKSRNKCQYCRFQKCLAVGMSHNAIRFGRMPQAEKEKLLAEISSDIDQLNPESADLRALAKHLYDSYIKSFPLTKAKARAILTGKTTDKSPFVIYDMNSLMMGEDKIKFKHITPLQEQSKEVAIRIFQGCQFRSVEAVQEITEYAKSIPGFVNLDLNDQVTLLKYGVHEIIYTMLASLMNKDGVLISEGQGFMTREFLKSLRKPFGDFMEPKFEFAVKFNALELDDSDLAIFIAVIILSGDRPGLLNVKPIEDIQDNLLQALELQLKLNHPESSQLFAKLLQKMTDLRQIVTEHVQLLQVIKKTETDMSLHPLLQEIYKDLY
NCGC Assay Protocol Summary Using a beta-lactamase reporter-gene under control of Peroxisome Proliferator-Activated-gamma (PPAR-gamma) response element, a cell-based assay [GeneBLAzer PPAR-gamma-UAS-bla assay developed by Invitrogen] was used to measure PPAR-gamma ligands signaling. GeneBLAzer PPAR-gamma-UAS-bla-HEK293 cells were used with assay medium containing 1% charcoal/dextran treated FBS. The assay was performed in clear bottom black Greiner 1536-well plates. Rosiglitazone was used in the screen as the positive control. Library compounds were measured for their ability to stimulate the reporter gene activity. Compounds were screened in a titration series in 1536-well format. The fluorescence intensity (405 nm excitation, 460/530 nm emission) was measured using an EnVision plate reader. Data was normalized relative to Rosiglitazone control (2 uM, 100%), and DMSO only wells (basal, 0%). Concentration-response titration points for each compound were fitted to the Hill equation yielding concentrations of half-maximal stimulation (EC50) and maximal response (efficacy) values. qHTS protocol for PPAR-gamma beta-lactamase assay in agonist mode [Step] [Parameter] [Value] [Description] 1. Reagent; 6 uL; 3000 cells/well 2. Incubation; 37 C for 6 - 6.5 hrs 3. Compounds; 23 nL; 0.59 nM to 92 uM 4. Controls (Rosiglitazone); 23 nL, - One column with dose response, start 19 uM, 1:3 dilutions in duplicates - Final concentrations of 2 uM and 0.5 uM in two columns 5. Incubation; 37 C for 16 hrs 6. Detection reagent; 1 uL of CCF4-dye 7. Incubation; RT for 2 hrs 8. Detection; Fluorescence; Envision plate reader

For experiment [10] the target is unchanged. Kind of experiment: qHTS assay for small molecule antagonists of peroxisome proliferator-activated receptor gamma signaling (AID 588537; active = well fitted inhibition curve with a large enough effect in the signal ratio, with a control signal flat, not every such curve was filed as active; the % refers to the signal ratio; note: potency is the fitted concentration of half-maximal effect). The following applies: HEK293 PPARg-UAS-bla, beta-lactamase ratio, antagonist mode; series mostly up to 76.8 µM. The method, boiled down:
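We seeded GeneBLAzer HEK293 reporter cells at 3000 per well, allowed 6-6.5 h attachment at 37 C, then co-treated with test compound titrations and 50 nM rosiglitazone overnight (16 h). Inhibition was quantified from 460/530 nm emission ratios.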

Thyroid hormone receptor beta (Homo sapiens), sequence (P10828 whole entry, looked up): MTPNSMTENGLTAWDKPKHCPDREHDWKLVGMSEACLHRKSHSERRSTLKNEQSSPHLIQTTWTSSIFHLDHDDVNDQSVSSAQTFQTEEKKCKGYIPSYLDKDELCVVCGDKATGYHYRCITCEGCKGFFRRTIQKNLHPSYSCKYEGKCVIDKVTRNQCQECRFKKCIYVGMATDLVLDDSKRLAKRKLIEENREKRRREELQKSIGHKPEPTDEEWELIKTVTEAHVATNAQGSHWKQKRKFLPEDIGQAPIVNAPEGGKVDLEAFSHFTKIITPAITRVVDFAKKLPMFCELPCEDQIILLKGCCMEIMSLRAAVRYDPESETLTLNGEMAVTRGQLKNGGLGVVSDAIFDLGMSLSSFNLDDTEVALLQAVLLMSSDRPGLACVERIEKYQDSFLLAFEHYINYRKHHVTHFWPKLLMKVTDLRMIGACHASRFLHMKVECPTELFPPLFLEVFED
Vitamin D3 receptor (Homo sapiens), sequence (P11473 whole entry, looked up): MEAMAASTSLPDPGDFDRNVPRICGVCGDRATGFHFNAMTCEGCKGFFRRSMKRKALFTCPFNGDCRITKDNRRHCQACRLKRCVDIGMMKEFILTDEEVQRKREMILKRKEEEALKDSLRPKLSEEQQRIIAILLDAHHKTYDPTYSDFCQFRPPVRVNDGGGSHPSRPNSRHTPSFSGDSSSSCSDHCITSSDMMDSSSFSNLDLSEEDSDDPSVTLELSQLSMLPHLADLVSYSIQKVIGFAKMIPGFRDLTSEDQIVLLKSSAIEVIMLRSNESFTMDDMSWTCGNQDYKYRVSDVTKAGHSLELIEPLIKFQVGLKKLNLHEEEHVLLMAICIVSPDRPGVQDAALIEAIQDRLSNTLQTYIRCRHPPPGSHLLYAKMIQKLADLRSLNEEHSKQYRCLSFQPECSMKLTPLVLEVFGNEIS
Peroxisome proliferator-activated receptor delta (Homo sapiens), sequence (Q03181 whole entry, looked up): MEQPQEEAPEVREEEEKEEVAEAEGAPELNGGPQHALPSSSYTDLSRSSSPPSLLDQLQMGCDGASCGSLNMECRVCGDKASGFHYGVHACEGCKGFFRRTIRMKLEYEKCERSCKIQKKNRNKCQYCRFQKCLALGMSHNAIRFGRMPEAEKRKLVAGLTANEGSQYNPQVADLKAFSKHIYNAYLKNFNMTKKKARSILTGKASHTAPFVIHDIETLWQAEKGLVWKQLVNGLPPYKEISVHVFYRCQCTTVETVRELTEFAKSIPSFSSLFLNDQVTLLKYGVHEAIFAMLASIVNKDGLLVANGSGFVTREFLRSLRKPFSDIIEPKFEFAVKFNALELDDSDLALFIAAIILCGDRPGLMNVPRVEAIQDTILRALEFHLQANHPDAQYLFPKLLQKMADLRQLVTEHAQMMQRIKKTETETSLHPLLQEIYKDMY

For `CCCCCCCCCC(=O)O`, the result in experiment [1], in [2], in experiment [3], in [5] and in [6] was inactive. Also, the max response was 6.89% and 0.0203% in [4]; 6.37% and -10.5% in [7]; -2.15% (inactive) and -5.65% (inactive) in experiment [8].
For `O=C(O)CC(O)(CC(=O)O)C(=O)O`, the result in experiment [1], in experiment [9], in experiment [2], in [3], in experiment [5] and in experiment [6] was inactive. The max response in experiment [4] is 2.81% and -9.62% and -10.5%; in [7], -2.45% and -5.52% and -2.31%; in experiment [8] it was -0.99% (inactive) and 3.25% (inactive) and -0.625% (inactive).
For `CN(C)Cc1ccccc1`, the outcome in [1], in experiment [9], in experiment [2], in experiment [5] and in experiment [6] was inactive. Also, the Potency result in experiment [10] was “inactive”. The max response in experiment [4] was -2.82%; in [7], -2.86%; in experiment [8], -1.44% (inactive).
On to `CC(=O)S[C@@H]1CC2=CC(=O)CC[C@]2(C)[C@H]2CC[C@@]3(C)[C@@H](CC[C@@]34CCC(=O)O4)[C@H]12`, for which the Potency in [10] was 39.8 µM (active). The result in experiment [6] was inactive.
Regarding `COC(C)=O`, the result in [1], in experiment [9], in [5] and in experiment [6] was inactive. In addition, the max response is -9.31% in [4], -2.37% in [7] and 11.4% (inactive) in [8].
Turning to `CCCCCCCC/C=C\CCCCCCCC(=O)OC[C@@H](O)[C@H]1OC[C@H](O)[C@H]1O`, the result in [1], in [9], in [2], in experiment [3], in experiment [5] and in experiment [6] was inactive. Further, the results for the max response in experiment [4], in experiment [7] and in experiment [8] were -2.66%, -8.17% and -13.5% (inactive), respectively.
Consider `C=Cc1ccccc1`, for which the outcome in experiment [1], in [9], in experiment [2], in experiment [3] and in experiment [5] was inactive. Also, the Potency entry in experiment [10] was “inactive”. The max response in [4] is -4.91%; in experiment [7], -10.4% and -6.3%; in experiment [8], 1.17% (inactive) and -1.22% (inactive).
Regarding `O=S(=O)(c1ccccc1)N(CC(F)(F)F)c1ccc(C(O)(C(F)(F)F)C(F)(F)F)cc1`, the outcome in [1], in experiment [5] and in experiment [6] was inactive. In addition, the max response in experiment [4] is -15.6%; in [7], -56.3%. The Potency in experiment [8] is 12.6 µM (active).
